Sampled rows, rich in hits. Any-hit rate of the full collection: about 3.9%.
HSF1 inh = HSF1 inhibition. NIH3T3-HGL HSE-luciferase, MG132-induced, luminescence 8 h; stronger effect = lower value. activity change, negative = inhibition, % at 7.5 µM (by protocol). 300,000 compounds, 0.77% hits;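 active = more than half of replicate wells show activity change below -50%, luminescence cut by over half; inconclusive = some wells, but at most half, below -50%; inactive = no replicate well below -50%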;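 also: luciferase reports HSF-1 transcriptional activity via heat shock element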
HSF-1 act = increases HSF-1 driven luciferase reporter signal. NIH3T3-HGL HSF-1 luciferase reporter, MG132, 8 h; 100% = twice DMSO control signal. activation, % at 9 µM. 300,000 compounds, 1.7% hits. AID 504408;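 active = mean replicate activation of at least 50% with a set share of replicates each reaching 50%; inconclusive = only one of those two conditions met; inactive = mean below 50% and too few replicates reaching it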
Wnt act = activators of Wnt/beta-catenin signaling | Wnt/beta-catenin reporter cell assay, activator, plate reader | activation, % at 9.35 µM | 300,000 compounds, 1.2% hits | AID 743398; in the data active = activation above about 30%, passing the limit was not always enough; inconclusive = no clear call, values can overlap the other calls
esBAF inh = SWI/SNF esBAF complex inhibition | reporter increase, % at 12.5 µM | AID 602393 | mouse ES cells, Bmi1-luciferase knock-in reporter, 24 h; 100% = twice the neutral-well signal | 350,000 compounds, 2% hits; in the data active = activation above about 40%; inconclusive = no clear call, values can overlap the other calls;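 also: a rise in the Bmi1 reporter signal indicates esBAF inhibition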
MITF TRPM1 HTS = increases MITF-driven TRPM1 promoter luciferase signal; AID 588334; activation, % at 12.5 µM; 300,000 compounds, 0.75% hits; SK-MEL-5 TRPM1-promoter luciferase, 24 h; % of positive control, neutral wells = 0;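 active = mean activation of at least 80% with every replicate also reaching 80%; inconclusive = mean reaches 80% but some replicate falls short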
Each line names hits and unclear results; the compound was inactive in the other large screens.

CCCCn1c(SCC2CCCCO2)nc2cc(S(N)(=O)=O)ccc21 (configuration not stated)	Wnt act 40.4 (no result: esBAF inh)
CN(c1ccc(C(=O)N2CCOCC2)cc1[N+](=O)[O-])C1CCCCC1	esBAF inh 57 (no result: HSF1 inh, HSF-1 act, Wnt act)
COc1cccc(CNC(=O)C[C@H]2CC[C@@H](NC(=O)C3CC3)[C@H](CO)O2)c1	none (no result: HSF1 inh, HSF-1 act, Wnt act, MITF TRPM1 HTS)
CCC1CCc2c(sc(NC(=O)c3ccoc3C)c2C(N)=O)C1 (configuration not stated)	none (no result: Wnt act, MITF TRPM1 HTS)
O=C(/C=C/c1ccc([N+](=O)[O-])cc1)NCCc1ccccc1	none (no result: esBAF inh)
O=C(N/N=C/c1ccccc1F)c1cccc2ccccc12	esBAF inh inconclusive
COc1cccc(C(=O)NC(=S)Nc2ccc(N3CCCC3)cc2)c1	none (no result: Wnt act)
OCc1cn(-c2ccccc2)nc1-c1ccco1	esBAF inh 42.0 (no result: Wnt act)
N/C(=N\OC(=O)CCC1CCCC1)c1ccccn1	Wnt act 52 (no result: esBAF inh)
COc1ccccc1NC(=O)c1ccc([N+](=O)[O-])o1	HSF1 inh -86 (no result: esBAF inh, MITF TRPM1 HTS)
CC(Sc1nc2ccccc2s1)C(=O)NCc1ccc2c(c1)OCO2 (configuration not stated)	esBAF inh 52
O=C(Nc1ccc(Nc2ccccc2)cc1)c1ccco1	HSF-1 act 67, esBAF inh inconclusive (no result: Wnt act)
COc1ccc(-n2nc(C(=O)NCC(=O)N3CCCC3)c3ccccc3c2=O)cc1Cl	esBAF inh 59 (no result: MITF TRPM1 HTS)
Oc1ccc(/C=N/Nc2ncc(Br)cn2)c(O)c1	HSF-1 act 79 (no result: Wnt act)
Cc1ccc(-c2nn(-c3ccccc3)cc2C(N)=O)o1	none (no result: esBAF inh)
Cc1noc(C)c1CSc1ncnc2sc3c(c12)CCC3	HSF1 inh -73 (no result: Wnt act, esBAF inh, MITF TRPM1 HTS)
COC(=O)c1c(NC(=O)c2cccs2)sc2c1CCC(C)C2 (configuration not stated)	esBAF inh 50 (no result: HSF1 inh, HSF-1 act)
C[C@@H]1CN([C@H](C)CO)S(=O)(=O)c2ccc(C3=CCCC3)cc2O[C@H]1CN(C)C(=O)c1ccccn1	none (no result: HSF1 inh, HSF-1 act, Wnt act, MITF TRPM1 HTS)
Cc1ccc(C)n1NC(=O)c1ccccc1[N+](=O)[O-]	none (no result: esBAF inh)
CN1CCN(C(=O)C[C@H]2CC[C@H]3[C@@H](COc4ccc(NC(=O)C5CC5)cc4C(=O)N3C)O2)CC1	none (no result: HSF1 inh, HSF-1 act, Wnt act, MITF TRPM1 HTS)
Cc1ccc(N=Nc2ccc(O)c3ncccc23)cc1C	HSF1 inh -51 (no result: esBAF inh)
CCNC(=O)C[C@H]1CC[C@H]2[C@@H](COC[C@@H](O)CN2C(=O)c2cc(Cl)cc(Cl)c2)O1	none (no result: HSF1 inh, HSF-1 act, Wnt act, MITF TRPM1 HTS)
Cc1nnc(SCC(=O)Nc2cccc(S(=O)(=O)NC3=NCCCCC3)c2)n1Cc1ccccc1	none (no result: esBAF inh)
O=C(COc1ccccc1)Nc1nnc(S(=O)(=O)N2CCCCCC2)s1	HSF1 inh -71.0
COc1ccc(N2CCN(c3ccc(NC(=O)NN)cc3)CC2)cc1	HSF1 inh -67
COc1ccccc1-c1cc(C(F)(F)F)nc(S(=O)(=O)CCCC(=O)Nc2cc(C)on2)n1	none (no result: Wnt act)
O=C(CN1CCOCC1)N[C@@H]1CC[C@@H](CCn2cc(C3CC3)nn2)O[C@H]1CO	none (no result: HSF1 inh, HSF-1 act, Wnt act, MITF TRPM1 HTS)
COc1cc(CO)ccc1OCc1ccc(Cl)nc1	Wnt act 36, esBAF inh 57 (no result: MITF TRPM1 HTS)
COc1ccc(N=Cc2nc(-c3ccco3)oc2O)cc1	esBAF inh 63, MITF TRPM1 HTS 99 (no result: Wnt act)
COc1ccc(C(=O)Nc2ccccc2C(=O)Nc2ccccc2)cc1	esBAF inh 46 (no result: HSF1 inh, HSF-1 act, MITF TRPM1 HTS)
COc1ccc(-n2nc(C(=O)NCC(=O)NCc3ccccc3OC)c3ccccc3c2=O)c(OC)c1	HSF1 inh -60 (no result: esBAF inh)
Cc1ccc(-c2oc3ccccc3c(=O)c2O)cc1	esBAF inh 48
CCc1ccc(OCC(=O)O/N=C(\N)c2ccccn2)cc1	HSF-1 act 64, Wnt act 48 (no result: esBAF inh, MITF TRPM1 HTS)
O=C(NC1CC1)c1cc2cc3ccccc3nc2s1	esBAF inh 70
O=C(Cc1cccnc1)N[C@@H]1CC[C@H](CCNS(=O)(=O)c2ccccc2Cl)O[C@@H]1CO	none (no result: HSF1 inh, HSF-1 act, Wnt act, MITF TRPM1 HTS)
COC(=O)c1ccccc1NC(=O)c1cccs1	none
CCCNC(=O)C[C@@H]1CC[C@@H]2[C@@H](COc3ccc(NC(=O)c4ccc(OC)cc4)cc3C(=O)N2C)O1	none (no result: HSF1 inh, HSF-1 act, Wnt act, MITF TRPM1 HTS)
CCn1c(O)c(N=Nc2ccc3ccccc3n2)c2ccccc21	MITF TRPM1 HTS 116 (no result: esBAF inh)
O=C(O)c1ccc(-n2c(/C=C/c3cccc([N+](=O)[O-])c3)nc3ccccc3c2=O)cc1	none
CNC[C@@H]1OCCCC[C@@H](C)Oc2ccc(NC(=O)c3ccccc3)cc2C(=O)N([C@@H](C)CO)C[C@@H]1C	none (no result: HSF1 inh, HSF-1 act, Wnt act, MITF TRPM1 HTS)
CC(=O)c1sc(N/N=C\c2ccc(N(C)C)cc2)nc1C	none (no result: MITF TRPM1 HTS)
COC(=O)c1ccc(COc2cc(O)c3c(c2)OC(C)(C)CC3=O)cc1	none
O=C(CN1CCOCC1)NCC[C@@H]1CC[C@H](NC(=O)c2ccccc2F)[C@H](CO)O1	none (no result: HSF1 inh, HSF-1 act, Wnt act, MITF TRPM1 HTS)
COc1ccccc1NC(=O)NC(=O)c1ccccc1	HSF-1 act inconclusive, Wnt act 47, esBAF inh 62 (no result: MITF TRPM1 HTS)
COC(=O)c1ccc(COC(=O)c2ccc(SC)cc2OC)cc1	esBAF inh 62.8
Cn1c(CCN2CCCCC2)nc2cc(NC(=O)COc3ccccc3)ccc21	HSF-1 act 58
Cc1ccc(C(=O)N/N=C\c2ccccc2[N+](=O)[O-])cn1	esBAF inh 53
CC(=O)Nc1ccc2nc(C3CC3)n(Cc3ccc(Cl)cc3)c(=O)c2c1	HSF-1 act inconclusive, esBAF inh 75
CCN1CCN(Cc2c3ccccc3cc3ccccc23)CC1	Wnt act 49
COc1ccc(NC(=O)N(C)C[C@H]2Oc3ccc(NS(=O)(=O)c4ccc(Cl)cc4)cc3C(=O)N([C@H](C)CO)C[C@@H]2C)cc1	none (no result: HSF1 inh, HSF-1 act, Wnt act, MITF TRPM1 HTS)
O=C(CN1C(=O)NC2(CCCC2)C1=O)NCCN1C(=O)S/C(=C\c2ccccc2F)C1=O	HSF-1 act 55.2
Cc1cc(C)cc(NC(=O)CN2C(=O)NC(C)(c3ccccc3)C2=O)c1 (configuration not stated)	HSF-1 act 86
O=C(O)C1C2CCCCC2=C2CCCCC2C1C(=O)Nc1nccs1 (configuration not stated)	none (no result: HSF1 inh, HSF-1 act, esBAF inh)
Cc1ccc(S(=O)(=O)N(C)C[C@H]2Oc3ccc(NS(=O)(=O)c4cn(C)cn4)cc3C(=O)N([C@@H](C)CO)C[C@@H]2C)cc1	none (no result: HSF1 inh, HSF-1 act, Wnt act, MITF TRPM1 HTS)
O=[N+]([O-])c1cccn2cc(-c3ccc(Br)cc3)nc12	HSF-1 act inconclusive, esBAF inh 58
COc1ccc(CN(C)C[C@H]2Oc3ccc(NC(=O)Nc4ccccc4)cc3CC(=O)N([C@@H](C)CO)C[C@H]2C)cc1	none (no result: HSF1 inh, HSF-1 act, Wnt act, MITF TRPM1 HTS)
Brc1ccc(-c2cnc(-c3cccs3)o2)cc1	esBAF inh 67 (no result: Wnt act, MITF TRPM1 HTS)
CC(C)NC(=O)N1[C@H](CO)[C@@H]2c3ccccc3N(C(=O)Nc3ccc(Cl)cc3)C[C@@H]21	none (no result: HSF1 inh, HSF-1 act, Wnt act, MITF TRPM1 HTS)
COc1ccc(/C=N/Nc2nccnc2Cl)c(OC)c1	MITF TRPM1 HTS 87.8 (no result: Wnt act, esBAF inh)
